Screening data: PubChem, several laboratories
In the library only some 4.2% were active in any assay of this set; here they are far more common.
DAX1 StAR inh: blocks DAX1 repression of SF-1 activated StAR promoter; AID 652010; HEK293T StAR-luciferase reporter, SF-1/DAX-1 repression relief; 370,000 tested, 1.1% active; inhibition, % at 6.8 µM;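 active = inhibition above the mean over all tested compounds plus 3 SD, cut at about 3.6% in these data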;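 also: 0% = DAX-1 cells with DMSO and 100% = cells lacking DAX-1 with DMSO; higher inhibition means more luminescence from relief of DAX-1 repression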
ssDAF12 agonist: activators of S. stercoralis DAF-12 nuclear receptor; activation, % at 6.8 µM; AID 652126; 370,000 tested, 1% active; HEK293 ssDAF-12/GRIP1 lit1-tk-luc reporter, luminescence; % of 3 µM dafachronic acid response;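 active = activation above the mean over all tested compounds plus 3 SD, cut at about 0.9% in these data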;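 also: 0% = DMSO-only wells and 100% = 3 µM delta7-dafachronic acid wells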
hcDAF-12 act: activators of H. contortus DAF-12 nuclear receptor. 370,000 tested, 1.4% active. activation, % at 6.8 µM. HEK293 hcDAF-12 lit1-tk-luc reporter, luminescence; 0% DMSO, 100% Δ7-dafachronic acid;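 active = activation above the mean of all tested compounds plus 3 SD, cut at about 5.5% in these data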;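 also: 100% = response to 3 µM Δ7-dafachronic acid high control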
Wnt bcat act: activates Wnt/beta-catenin signaling in a reporter cell assay. activator, plate reader. activation, % at 9.35 µM. 300,000 tested, 1.2% active; in the data active = activation above about 30%, passing the limit was not always enough; inconclusive = no clear call, values can overlap the other calls;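 also: 0% = neutral control wells and 100% = positive control wells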
hgDAF12 agonist: agonists of H. glycines DAF-12 nuclear receptor; 370,000 tested, 1.8% active; activation, % at 6.8 µM; HEK293 GAL4-hgDAF12 UAS-luciferase reporter, agonist luminescence; normalized to butyrate control;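 active = activation above a cutoff set at the mean of all screened compounds plus 3 SD, cut at about 10% in these data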;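 also: 0% = DMSO wells and 100% = sodium butyrate wells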
esBAF inh: inhibitors of esBAF chromatin remodeling in mouse ES cells. Bmi1-luciferase knock-in reporter, 24 h; 100% = twice the neutral-well signal. reporter increase, % at 12.5 µM. 350,000 tested, 2% active; in the data active = activation above about 40%; inconclusive = no clear call, values can overlap the other calls;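 also: 0% = median of the plate's neutral control wells and 100% = double that signal; a rise in the Bmi1 reporter signal indicates esBAF inhibition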
* marks the source's active call; other numbers are inactive results; u = inconclusive; x = no result given.

SMILES	DAX1 StAR inh	ssDAF12 agonist	hcDAF-12 act	Wnt bcat act	hgDAF12 agonist	esBAF inh
O=C(NCCO)c1ccc2c3n(nc2c1)-c1ccccc1CO3	3	0	6	37*	8	2
O=C(c1cccnc1)N1C[C@@H]2[C@H](c3ccccc31)[C@H](CO)N2C(=O)C1CCCC1	x	x	x	x	x	0
COc1ccc(-c2cc3ccc(O)cc3oc2=O)cc1OC	0	0	5.8*	4	3	21
COc1cc(NC(=O)Nc2ccc3c(c2)OCO3)cc(OC)c1OC	0	-1	0	3	-1	6
CN1c2ccc(-c3ccc(C#N)cc3)cc2[C@@H]2[C@@H](CCN2C(=O)CC2CC2)[C@H]1CO	x	x	x	x	x	-3
CC1CCc2sc(C(=O)N3CCC(C(N)=O)CC3)cc2C1 (configuration not stated)	3	0	3	36*	9	34
O=C(CCCCCNc1nc(=S)[nH]c2ccccc12)NCc1ccccc1Cl	0	-2	-1	7	3	x
CC(=O)C1=C(O)C(=O)N(c2ccccn2)C1c1ccc(Cl)cc1 (configuration not stated)	0	-1	1	-1	-4	47*
O=c1c2cc(NC(=S)N3CCCCCC3)ccc2nc2n1CCCCC2	-1	-2	-3	0	3	x
O=c1c2ccccc2nnn1CSc1nc2ccccc2[nH]1	2	-1	0	x	11*	x
CC(SC1=NCCS1)C(=O)Nc1nnc(-c2ccc(Cl)cc2)s1 (configuration not stated)	3	-1	4	6	8	43*
Cc1ccc(NC(=O)c2ccc(NC(=O)c3ccccc3)cc2)cc1C	0	-1	-5	1	0	1
CSc1ccccc1NC(=S)NCc1ccc(Cl)cc1	1	-1	0	13	6	59*
COc1ccc(NC(=O)CN2CCN(c3ccccc3)CC2)cc1	-1	-1	0	-2	12*	-6
Brc1ccc(OCc2nc3ccccc3[nH]2)cc1	2	0	6.0*	36*	12*	u
Cc1cc(/C=C2/C(=O)N(C)C(=S)N2C)c(C)n1C1CC1	-1	-1	0	-1	1	10
C(#Cc1ccc2c(c1)COc1c3ccccc3nn1-2)c1ccccc1	1	0	4	32*	8	63*
CC(C)[C@@H](C)NC(=O)N(C)C[C@H]1OCc2ccccc2-c2ccccc2C(=O)N([C@@H](C)CO)C[C@H]1C	x	x	x	x	x	1
C[C@H]1CN([C@@H](C)CO)C(=O)c2cc(C3=CCCC3)cnc2O[C@@H]1CN(C)Cc1ccc(C(=O)O)cc1	x	x	x	x	x	0
COc1ccccc1NC(=O)N1C[C@@H](O)COC[C@H]2O[C@H](CC(=O)NCCc3ccccc3)CC[C@@H]21	x	x	x	x	x	-3
O=C(c1c(F)cccc1F)N1CCCC(c2nc(-c3cccs3)no2)C1 (configuration not stated)	1	0	-1	13	4	81*
O=C(Nc1ccc(F)cc1)N[C@H]1CC[C@H](CCn2cc(-c3ccc(F)cc3)nn2)O[C@H]1CO	x	x	x	x	x	0
Cc1nc(C)c(-c2csc(Nc3ccc(Cl)cn3)n2)s1	-4	-1	0	0	4	60*
O=S(=O)(c1cccs1)N1CCN(Cc2nc3ccccc3s2)CC1	0	0	3	36*	2	-4
CC(C)N(Cc1ccccc1)C(=O)CN1C(=O)NC2(CCCC2)C1=O	4.1*	-1	-1	0	-2	-1
SMILES	DAX1 StAR inh	ssDAF12 agonist	hcDAF-12 act	Wnt bcat act	hgDAF12 agonist	esBAF inh
O=C(c1ccccc1)c1cc(F)c(N2CCOCC2)cc1Cl	-1	-1	-3	x	2	20
Cc1ccc(S(=O)(=O)NCC[C@@H]2CC[C@H](NC(=O)c3cnccn3)[C@H](CO)O2)cc1	x	x	x	x	x	-1
O=c1c2ccccc2c(/C=N/NS(=O)(=O)c2ccccc2)c(O)n1-c1ccccn1	-1	1.0*	0	0	0	x
COC(=O)C[C@H]1C[C@H]2c3cc(NC(=O)CC4CC4)ccc3O[C@H]2[C@@H](CO)O1	x	x	x	x	x	0
COCCn1c(SCc2nc3ccccc3s2)nc2ccccc21	2	0	5	u	7	104*
O=C1CCC(C(=O)NCCN2C(=O)S/C(=C\c3cccnc3)C2=O)=NN1	0	1.2*	-1	-3	1	-7
Cc1cccc(/C=C(\c2nc3ccccc3[nH]2)S(=O)(=O)c2ccccc2)c1	-4	-3	-5	41*	-11	5
COc1ccc(NC(=O)N(C)C[C@@H]2Oc3ccc(NC(=O)CCC(F)(F)F)cc3C(=O)N([C@H](C)CO)C[C@@H]2C)cc1	x	x	x	x	x	8
CCN1[C@@H]2c3ccc(-c4cccc(F)c4)c(=O)n3C[C@H]1[C@H](CO)[C@H]2C(=O)NCC1CC1	x	x	x	x	x	-2
O=C(Cc1ccccn1)N[C@@H]1CC[C@@H](CC(=O)N2CCCCC2)O[C@@H]1CO	x	x	x	x	x	5
CC1CCN(CCCNC(=O)c2cc3c(=O)n(C)c4ccccc4c3n2C)CC1	4.7*	-1	3	6	2	-7
CCCNC(=O)C[C@H]1CC[C@@H]2[C@H](COC[C@@H](O)CN2Cc2ccncc2)O1	x	x	x	x	x	2
CCCn1cnc2c(SCc3ccccc3F)nc(N)nc21	2	-1	0	-1	9	53*
O=C(Nc1ccc(F)cc1F)NC1CC1	0	-1	-2	0	-4	x
COc1ccc(S(=O)(=O)N(C)C[C@@H]2Oc3ccc(NC(=O)C4CCCCC4)cc3C(=O)N([C@@H](C)CO)C[C@H]2C)cc1	x	x	x	x	x	-3
COc1ccc(NC(=O)Nc2cccc3c2O[C@@H](CN(C)S(=O)(=O)c2cn(C)cn2)[C@@H](C)CN([C@@H](C)CO)C3=O)cc1	x	x	x	x	x	-5
Cc1nc(C)c(-c2csc(Nc3ccc(O)cc3C)n2)s1	-1	-1	-3	2	-3	19
CCC(C)c1ccc(OCC(=O)Nc2ccc3[nH]c(=O)[nH]c3c2)cc1 (configuration not stated)	0	-1	-2	-9	-1	x
C[C@@H]1CN([C@@H](C)CO)C(=O)c2cccc(NC(=O)C3CC3)c2O[C@H]1CN(C)Cc1ccc(Cl)c(Cl)c1	x	x	x	x	x	-6
C[C@@H]1CCCCO[C@@H](CN(C)Cc2ccncc2)[C@H](C)CN([C@@H](C)CO)C(=O)c2cc(NC(=O)C3CCCCC3)ccc2O1	x	x	x	x	x	-5
CCCOc1ccc2c(C)c(CC(=O)OC)c(=O)oc2c1	0	0	0	x	8	68*
CN(C)/C=C1\N=C(c2cccs2)OC1=O	0	-1	1	-1	2	6
Cc1ccccc1-c1nnc(SCc2ccccc2F)o1	3.9*	0	6.4*	x	13*	u
